# Experimental data as given in PubChem BioAssay (Tox21).
# “And” between values parts separate entries of the source, which are not always exact repeats. Equal values may be shown once. Results filed as inconclusive are left out. Where a call stands in place of a potency, no number is given. Some structures have more than one record in an assay (separate samples or runs), and their calls can disagree. The source made the active and inactive calls. The call rests on the fitted dose curve.
# Test: qHTS assay for small molecule agonists of the p53 signaling pathway - cell viability (AID 651633); further: nearly all actives have a fitted effect of over 30% in size
# Settings: p53RE-bla HCT-116 viability, ATP luminescence, 16 h; series mostly up to 83.3 µM
# Text: National Center for Advancing Translational Sciences [NCATS]
# NIH Chemical Genomics Center [NCGC]
# U.S. Environmental Protection Agency [EPA]
# National Institutes of Environmental Health Sciences [NIEHS]
# National Toxicology Program [NTP]
# U.S. Food and Drug Administration [FDA]
# p53, a tumor suppressor protein, is activated following cellular insult, including DNA damage and other cellular stresses. The activation of p53 regulates cell fate by inducing DNA repair, cell cycle arrest, apoptosis, or cellular senescence. The activation of p53, therefore, is a good indicator of DNA damage and other cellular stresses. […] The activation of the reporter gene under culture conditions can be detected by fluorescence intensity. This cell line was used to screen the Tox21 compound library in a 1536-well plate format and to identify agonists that activate the p53 signaling pathway.
# Tox21 Assay Protocol Summary:
# The p53RE-bla cells were dispensed at 4,000 cells/5 ul/well in 1536-well black wall/clear bottom plates using a Multidrop dispenser. After the assay plates were incubated at a 37 C/5% CO2 incubator for 5 hours, 23 nL of compounds dissolved in DMSO, positive controls or DMSO only was transferred to the assay plate by a pin tool. The plates were incubated at 37 C for 16 hours. After 1 uL of LiveBLAzerTM B/G FRET substrate was added using a Flying Reagent Dispenser, the plates were incubated at room temperature for 2 hours, and fluorescence intensity was measured by an Envision plate reader.
# For cell viability readout that measures cytotoxicity, 4 ul/well of CellTiter-Glo reagent was added into the assay plates using a Flying Reagent Dispenser. After 30 min incubation at room temperature, the luminescence intensity in the plates was measured using a ViewLux plate reader.
# Potency means the concentration at half of the fitted maximal effect.
row,SMILES,Potency
1,O=C(OCc1ccccc1)c1ccccc1O,inactive
2,c1ccc2cc(Nc3ccc(Nc4ccc5ccccc5c4)cc3)ccc2c1,inactive
3,COc1c(Cl)c(Cl)c(Cl)c(Cl)c1Cl,inactive
4,CCCCCCCCCCCO,inactive and 61.1 µM (active)
5,O=CCc1ccccc1,inactive
6,CC(=O)Oc1ccccc1C(=O)Nc1ncc([N+](=O)[O-])s1,9.44 µM (active) and inactive
7,CCOCCOCCO,inactive
8,COc1cccc2c1C(=O)c1c(O)c3c(c(O)c1C2=O)C[C@@](O)(C(=O)CO)C[C@@H]3O[C@H]1C[C@H](N)[C@H](O)[C@H](C)O1,inactive
9,CCCCNS(=O)(=O)c1ccccc1,inactive
10,COC(=O)c1ccccc1,inactive
11,OC(CCl)CCl,inactive
12,C=CC(C)(CCC=C(C)C)OC(C)=O (stereo not given),inactive
13,COC(C)COC(C)COC(C)CO (stereo not given),inactive
14,CC(=O)c1ccccn1,inactive
15,C#C[C@]1(O)CC[C@H]2[C@@H]3CCc4cc(OC)ccc4[C@H]3CC[C@@]21C,inactive
16,Oc1ccc(O)cc1,21.1 µM (active) and 13.6 µM (active) and 17.2 µM (active)
17,COc1ccc(C(=O)CC(=O)c2ccc(C(C)(C)C)cc2)cc1,inactive
18,CN(C)CCN(Cc1cccs1)c1ccccn1,inactive
19,CCC(C)OC(=O)c1ccc(O)cc1 (stereo not given),inactive
20,Cc1cccc([N+](=O)[O-])c1C,inactive

row,SMILES,Potency
1,CC(=O)C1(C)CC2=C(CCCC2(C)C)CC1C (stereo not given),inactive
2,c1ccc(Nc2ccccc2)cc1,inactive
3,CN1C(C(=O)Nc2ccccn2)=C(O)c2ccccc2S1(=O)=O,inactive
4,OCCO,inactive
5,NC=O,inactive
6,Cc1ccc(C)c(O)c1C,inactive
7,CC(C)(C)NC(=O)[C@H]1CC[C@H]2[C@@H]3CC[C@H]4NC(=O)C=C[C@]4(C)[C@H]3CC[C@]12C,inactive
8,C=C(C)C1CC=C(C)CC1 (stereo not given),inactive
9,O=C(/C=C/C=C/c1ccc2c(c1)OCO2)N1CCCCC1,inactive
10,CN(C)c1nc(N(C)C)nc(N(C)C)n1,inactive
11,Nc1ccccc1N,inactive
12,COc1ccc(OC)c(C(O)CNC(=O)CN)c1 (stereo not given),inactive
13,Nc1ccc(S(=O)(=O)Nc2cnc3ccccc3n2)cc1,inactive
14,C=C(C)C(=O)OCCOC(=O)C(=C)C,inactive
15,C/C=C/C(=O)O,inactive
16,c1ccc2c(c1)c1cccc3ccc4cccc2c4c31,3.04 µM (active) and inactive
17,C[Si](C)(C)O[Si](C)(C)C,inactive
18,CCCCC(CC)COP(=O)(OCC(CC)CCCC)OCC(CC)CCCC (stereo not given),inactive
19,Brc1cc(Oc2cc(Br)c(Br)c(Br)c2Br)c(Br)c(Br)c1Br,inactive
20,COC(=O)CCC(=O)OC,inactive
